# Data reported in PubChem BioAssay (EPA / NIEHS).
# Records with an inconclusive call do not appear. Calls of active or inactive are those of the source. The calls were made as follows: active = hit-call score of the fitted dose curve at least 0.9, where 1 is the maximum; inconclusive = response in the unintended direction; inactive = score below 0.9.
# Tested on: not listed separately
# Test: TOX21_p53_BLA_p5_viability: Viability Assessment in the Tox21 HCT-116 p53 Agonism Beta-lactamase Assay, Phase 5 (AID 2283600)
# Outline: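 Compounds, pinned from DMSO at 217-fold dilution, were left on the cells for 16 h. The viability endpoint was ATP content measured by CellTiter-Glo luminescence, where falling signal reflects cytotoxicity.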
Structure (SMILES),outcome,AC50
O=C(O)CCN(C1(C(=O)NO)CCCC1)S(=O)(=O)c1ccc(Oc2ccc(F)cc2)cc1,inactive,–
Cc1ccc(N)cc1O,inactive,–
CC1=CC(=O)CC(C)(C)C1,inactive,–
COC(=O)CC(=O)OC,inactive,–
CCCCC(CC)COC(=O)c1ccc(C(=O)OCC(CC)CCCC)cc1 (stereo unspecified),inactive,–
COc1ccc2sc(C(=O)Nc3nnn[nH]3)c(OC(C)C)c2c1,inactive,–
CCc1cc(SCc2sc(-c3ccc(C(F)(F)F)cc3)nc2CN2CCN(c3ccc(OC)cc3)CC2)ccc1OCC(=O)O,–,9.98 µM (active)
CCOC(=O)COc1ccc2c(c1)CC(NCC(O)c1cccc(Cl)c1)CC2 (stereo unspecified),inactive,–
CCOc1cccc(-n2cc(C(=O)N3CCN(c4cc(C(=O)O)c5ccccc5c4)CC3)nc2-c2ccc(C)cc2)c1,–,36.4 µM (active)
COCCOc1cc2cc(C(=O)NC3CCN(C(C)C)CC3)n(CC(=O)Nc3ccc(Cl)cn3)c2cn1,inactive,–

# Biological target: Cellular tumor antigen p53 (Homo sapiens) (UniProt P04637)
# Test: TOX21_p53_BLA_p4_ratio: Tox21 HCT-116 p53 Agonism Beta-lactamase Assay, Ratio, Phase 4 (AID 2283601)
# Outline: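 HCT116 cells carrying an inducible beta-lactamase reporter were plated at 4000 cells/well, rested 5 h, then exposed to compounds in DMSO (217-fold dilution) for 16 h at 37C. CCF4-AM substrate was loaded 2 h at room temperature; 460/530 nm emission ratio scored gain-of-signal versus DMSO.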
# Cellular tumor antigen p53 (Homo sapiens), sequence (P04637 whole entry, looked up): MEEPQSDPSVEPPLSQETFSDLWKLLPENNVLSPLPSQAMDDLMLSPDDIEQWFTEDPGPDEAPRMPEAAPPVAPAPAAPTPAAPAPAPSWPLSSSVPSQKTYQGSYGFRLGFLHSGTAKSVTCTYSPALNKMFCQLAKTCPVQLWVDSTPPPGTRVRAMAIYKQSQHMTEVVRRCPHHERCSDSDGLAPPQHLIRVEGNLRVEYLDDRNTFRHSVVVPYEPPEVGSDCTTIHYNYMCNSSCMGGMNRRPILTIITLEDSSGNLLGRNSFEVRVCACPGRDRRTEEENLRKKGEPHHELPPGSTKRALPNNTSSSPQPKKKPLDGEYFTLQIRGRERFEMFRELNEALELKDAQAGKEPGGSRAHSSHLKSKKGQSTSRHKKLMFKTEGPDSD
Structure (SMILES),AC50,outcome
COc1cccc(-c2ccc(/C=C\CN3CCCCCC3)cc2Cl)c1,73.8 µM (active),–
CC[C@H]1CC[C@H](NCc2cc3c(cc2OC)[C@H]2C[C@H]2C(=O)N3C)[C@H](c2ccccc2)N1,–,inactive
CCCCCCCCO,–,inactive
Fc1ccccc1[C@@H](F)COC1CCC(Nc2ncnc3[nH]ncc23)CC1 (stereo partly specified),–,inactive
CNCc1ccc(NC(=O)c2c[nH]c3c2C(=O)CCC3)cc1,–,inactive
O=c1[nH]c2ccc(S(=O)CCN3CCC(Cc4ccc(F)cc4)CC3)cc2o1 (stereo unspecified),–,inactive
CCOC(=O)c1ccc(C2CCC(NC[C@H](O)COc3ccc(O)c(NS(C)(=O)=O)c3)CC2)cc1 (stereo partly specified),84 µM (active),–
CCN(C(=O)c1cc(C)cc(OC[C@H](C)Nc2ccncc2)c1)C(C)C,–,inactive
Cc1ccc(O)cc1,–,inactive
CNS(=O)(=O)c1cc(C(=O)N2CCC(CCN3C4CCC3CC(n3c(C)nc5ccccc53)C4)(c3cccc(F)c3)CC2)c(Cl)cc1F (stereo unspecified),–,inactive
CN(C)c1ccc(Cc2ccc(N(C)C)cc2)cc1,–,inactive
CCNc1ccccc1,–,inactive
CC(C)=CCC/C(C)=C/CO,–,inactive
CC(=O)c1ccc2c(c1)[C@H](NC(=O)c1ccc(F)cc1)[C@@H](O)C(C)(C)O2,–,inactive
Cc1ccc(N)cc1O,–,inactive
CC1=CC(=O)CC(C)(C)C1,–,inactive
COC(=O)CC(=O)OC,–,inactive
CCCCC(CC)COC(=O)c1ccc(C(=O)OCC(CC)CCCC)cc1 (stereo unspecified),–,inactive
COc1ccc2sc(C(=O)Nc3nnn[nH]3)c(OC(C)C)c2c1,–,inactive
Cc1c(-c2cccnc2)c2ccccc2n1CCCCC(=O)O,–,inactive
CCc1cc(SCc2sc(-c3ccc(C(F)(F)F)cc3)nc2CN2CCN(c3ccc(OC)cc3)CC2)ccc1OCC(=O)O,9.5 µM (active),–
CCOC(=O)COc1ccc2c(c1)CC(NCC(O)c1cccc(Cl)c1)CC2 (stereo unspecified),71.7 µM (active),–
CCOc1cccc(-n2cc(C(=O)N3CCN(c4cc(C(=O)O)c5ccccc5c4)CC3)nc2-c2ccc(C)cc2)c1,24.1 µM (active),–

# Tested on: not listed separately
# Test: Tanguay_ZF_120hpf_MORT_legacy: (Legacy) Oregon State University Tanguay Lab 120 Hour Post-fertilization zebrafish Assay for Mortality (AID 2283633);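 as to AC50: fitted as increase in binary mortality versus DMSO negative control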
# Outline: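 Brightfield scoring of embryo death (binary) at 24 and 120 hpf; static exposure 6–120 hpf, 28C, sealed and foil-covered. Pronase-dechorionated 5D wild-type larvae, single embryo per well. DMSO 0.64% v/v; trimethyltin chloride 5uM positive control.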
Structure (SMILES),outcome,AC50
Fc1ccccc1[C@@H](F)COC1CCC(Nc2ncnc3[nH]ncc23)CC1 (stereo partly specified),inactive,–
O=c1[nH]c2ccc(S(=O)CCN3CCC(Cc4ccc(F)cc4)CC3)cc2o1 (stereo unspecified),inactive,–
CNS(=O)(=O)c1cc(C(=O)N2CCC(CCN3C4CCC3CC(n3c(C)nc5ccccc53)C4)(c3cccc(F)c3)CC2)c(Cl)cc1F (stereo unspecified),inactive,–
CC(C)CCO,inactive,–
CCCCC(CC)COC(=O)CCCCCCCCC(=O)OCC(CC)CCCC (stereo unspecified),inactive,–
CC(C)CCCCCCOC(=O)c1ccc(C(=O)OCCCCCCC(C)C)c(C(=O)OCCCCCCC(C)C)c1,inactive,–
CC(C)=CCC/C(C)=C/CO,inactive,–
Cc1ccc(N)cc1O,inactive,–
CC1=CC(=O)CC(C)(C)C1,inactive,–
COC(=O)CC(=O)OC,inactive,–
COc1ccc2sc(C(=O)Nc3nnn[nH]3)c(OC(C)C)c2c1,inactive,–
Cc1c(-c2cccnc2)c2ccccc2n1CCCCC(=O)O,inactive,–
CCc1cc(SCc2sc(-c3ccc(C(F)(F)F)cc3)nc2CN2CCN(c3ccc(OC)cc3)CC2)ccc1OCC(=O)O,inactive,–
CCOC(=O)COc1ccc2c(c1)CC(NCC(O)c1cccc(Cl)c1)CC2 (stereo unspecified),–,15.6 µM (active)
COCCOc1cc2cc(C(=O)NC3CCN(C(C)C)CC3)n(CC(=O)Nc3ccc(Cl)cn3)c2cn1,inactive,–

# Tested on: not listed separately
# Test: Tanguay_ZF_120hpf_YSE_legacy: (Legacy) Oregon State University Tanguay Lab 120 Hour Post-fertilization zebrafish Assay for Yolk Sac Edema (AID 2283634);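 as to AC50: actives raise the incidence of yolk sac edema above the DMSO baseline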
# Outline: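 Binary brightfield scoring of yolk sac edema at 120 hpf; DMSO baseline, gain-of-signal fitting. Dechorionated 5D larvae, one per well, static exposure 6–120 hpf, 28C, 0.64% DMSO. Dead embryos not scored.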
Structure (SMILES),outcome,AC50
COc1cccc(-c2ccc(/C=C\CN3CCCCCC3)cc2Cl)c1,inactive,–
CCCCCCCCO,inactive,–
CCOC(=O)c1ccc(C2CCC(NC[C@H](O)COc3ccc(O)c(NS(C)(=O)=O)c3)CC2)cc1 (stereo partly specified),inactive,–
CC(C)CCO,inactive,–
CCCCC(CC)COC(=O)CCCCCCCCC(=O)OCC(CC)CCCC (stereo unspecified),inactive,–
CN(C)c1ccc(Cc2ccc(N(C)C)cc2)cc1,inactive,–
CCNc1ccccc1,inactive,–
CC(C)CCCCCCOC(=O)c1ccc(C(=O)OCCCCCCC(C)C)c(C(=O)OCCCCCCC(C)C)c1,inactive,–
CC(=O)c1ccc2c(c1)[C@H](NC(=O)c1ccc(F)cc1)[C@@H](O)C(C)(C)O2,inactive,–
O=C(O)CCN(C1(C(=O)NO)CCCC1)S(=O)(=O)c1ccc(Oc2ccc(F)cc2)cc1,inactive,–
Cc1c(-c2cccnc2)c2ccccc2n1CCCCC(=O)O,–,51.2 µM (active)
CCc1cc(SCc2sc(-c3ccc(C(F)(F)F)cc3)nc2CN2CCN(c3ccc(OC)cc3)CC2)ccc1OCC(=O)O,inactive,–
COCCOc1cc2cc(C(=O)NC3CCN(C(C)C)CC3)n(CC(=O)Nc3ccc(Cl)cn3)c2cn1,inactive,–
